Assay outcomes from PubChem BioAssay.
FAS-TE inh = FAS thioesterase domain inhibitors, primary screen, biochemical, fluorescence intensity, uHTS | Fatty acid synthase (Homo sapiens), P49327 | recombinant FAS-TE, OMFH fluorogenic substrate, fluorescence endpoint | inhibition, % at 15 µM | hit rate 0.67% among 360,000;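 active = compounds whose normalised, plate-corrected inhibition of enzyme fluorescence in the single-dose primary screen is 50% or more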;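 also: 0% = DMSO with enzyme and 100% = substrate without enzyme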
GRIN3A LBD mod = binders of NR3A ligand-binding domain, primary screen, biophysical, differential scanning fluorimetry, uHTS; AID 1259313, 2017; Tm shift relative to glycine control, % at 25 µM; NR3A LBD differential scanning fluorimetry, Tm shift; 0% = protein alone, 100% = glycine-bound protein; Glutamate receptor ionotropic, NMDA 3A (GRIN3A) ligand-binding domain; hit rate 2.5% among 340,000;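 active = melting temperature shift of at least 10% of the positive control shift, at one fixed dose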
rCAG RNA binder = binders of r(CAG) RNA repeats, primary screen, biochemical, fluorescence | r(CAG) RNA repeat, TO-PRO-1 dye displacement fluorescence | AID 651821, 2012 | hit rate 1.3% among 370,000 | inhibition, % at 3 µM;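 active = inhibition above the plate cutoff, the mean of all test compounds on that plate plus 3 SD, cut at about 35% in these data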;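 also: 0% = DMSO alone and 100% = 100 µM mitoxantrone as full dye displacement; higher means more dye released from RNA so lower well fluorescence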
NadD block = inhibitors of S. aureus NadD, primary screen, biochemical, colorimetric, uHTS. purified NadD enzyme, colorimetric absorbance read-out. inhibition, % at 20 µM. hit rate 0.78% among 360,000; in the data active = inhibition above about 26%
rCAG binder conf = small molecules binding CAG repeat RNA – biochemical, fluorescence, confirmation; shares compounds with rCAG RNA binder; r(CAG) RNA repeat, TO-PRO-1 dye displacement fluorescence; inhibition, % at 3 µM; hit rate 70% among 4,300;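 active = inhibition above a per-plate cutoff, the mean inhibition of sample wells plus 3 SD, cut at about 35% in these data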;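 also: loss of TO-PRO-1 fluorescence as compound displaces dye from 1x1 AA loop RNA; 0% = DMSO only wells and 100% = 100 µM mitoxantrone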
dCAG dye counter = displacement of TO-PRO-1 from CAG DNA duplex, counter-screen for rCAG RNA repeat binder project, biochemical, fluorescence, TO-PRO-1 dye, d(CAG) DNA oligo. shares compounds with rCAG RNA binder. d(CAG) DNA oligo TO-PRO-1 dye displacement. inhibition, % at 3 µM. hit rate 94% among 4,300. AID 652068, 2013;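 active = inhibition above its plate's cutoff, the mean test-well inhibition plus 3 SD, cut at about 4.8% in these data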;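 also: 0% = DNA dye mix with DMSO and 100% = 100 µM mitoxantrone; hits displace the dye from DNA and so lower well fluorescence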
dCAG dye DR = inhibitors of DNA CAG/GTC TO-PRO-1 complex, dose response, counter-screen for rCAG RNA repeat binder project, biochemical, fluorescence, TO-PRO-1 dye. DNA CAG/GTC duplex TO-PRO-1 dye displacement fluorescence. IC50, µM. hit rate 20% among 250. shares compounds with rCAG RNA binder; in the data active = IC50 below about 10 µM
* marks the source's active call; other numbers are inactive results; i = inactive; · = no result given. A selection: hits, their analogues and other compounds. The true share with any hit is near 4.3%.

SMILES	FAS-TE inh	GRIN3A LBD mod	rCAG RNA binder	NadD block	rCAG binder conf	dCAG dye counter	others
CCn1c(COc2ccc(Cl)cc2)nnc1SCC(=O)Nc1ccccc1-c1ccccc1	·	·	2.4	·	·	·
C[C@H](O)[C@@H]1CN2CCc3c([nH]c4cccc(-c5ccccc5)c34)[C@@H]2C[C@@H]1N(C)C(=O)c1ccco1	·	·	8.7	·	·	·
Cc1ccc(-c2ccc(CN3C(C)C(=O)N(Cc4cn(Cc5ccco5)nn4)CCS3(=O)=O)cc2)cc1 (configuration not stated)	19.3	·	14.1	3.6	·	·
C#CCOc1ccccc1C(=O)NNc1ccc([N+](=O)[O-])cc1[N+](=O)[O-]	·	·	3.1	·	·	·
Cc1cc(Oc2ccc(Cl)cc2)nc(-c2ccccn2)n1	-2.9	0.5	88.0*	3.7	0.1	-1.4
CN(C)c1ncc(C2=C(Cl)C(=O)C(N3CCCC3)=C(Cl)C2=O)s1	46.5	-5.7	64.8*	24.8	55.4*	24.5*	dCAG dye DR=i
CCCCCOC(=O)C1C(c2ccccc2)C(C(=O)O)C1c1ccccc1 (configuration not stated)	-0.4	10.2*	35.4*	4.8	23.8	2.9
O=C(CCC1CCCCC1)Nc1ccc(S(=O)(=O)Nc2nccs2)cc1	2.5	-1.1	52.8*	7.1	43.1*	14.2*
Cc1cc(C)c2nc(N3C(=O)C(O)=C(C(=O)c4ccco4)C3c3cccc(O)c3)sc2c1 (configuration not stated)	10.0	-2.5	85.2*	18.7	80.8*	48.7*
COc1ccc(-c2csc(NC(=O)CSc3nc4ccccc4c(=O)[nH]3)n2)cc1	-1.8	20.6*	38.0*	18.6	57.2*	22.0*
Cc1ccc(NC(=S)NNC(=O)c2ccc(N3CCOCC3)c([N+](=O)[O-])c2)cc1Cl	9.5	19.4*	79.8*	12.6	84.0*	46.1*
O=C(NNC(=S)Nc1ccc(Br)cc1)c1ccc(N2CCOCC2)c([N+](=O)[O-])c1	3.1	19.0*	72.6*	8.0	66.8*	28.1*
O=C(Nc1cccc(-c2ccc(N3CCCCC3)nn2)c1)C(F)(F)F	7.2	-1.6	-2.0	1.9	·	·
O=C(Nc1cccc(C(F)(F)F)c1)c1cccnc1NCCO	-0.8	0.1	-3.4	-5.0	·	·
COc1cccc(-c2cc(=O)c3cc(NC(=O)c4ccc(Cl)cc4)ccc3[nH]2)c1	-3.4	-0.1	-1.7	13.7	·	·
CCC(CC)(CC(=O)Nc1cccc(/C=C/c2nc(C3CCC3)cs2)c1)C(=O)O	·	·	46.2*	·	55.3*	17.7*
COc1ccc(NC(=S)NNc2ccc(S(=O)(=O)Nc3ccccc3C(=O)O)cc2[N+](=O)[O-])cc1	5.1	15.9*	96.8*	0.2	88.5*	60.6*
CCCc1cc2c(-c3ccccc3)cc(=O)oc2cc1OCc1ccc(C(=O)O)o1	8.8	-8.8	57.3*	16.9	73.0*	27.1*	dCAG dye DR=i
Nc1c(SCCC(=O)O)ccc2c1C(=O)c1ccccc1C2=O	-5.8	-0.5	36.8*	-1.8	14.6	2.3
C=CCSc1nnc(-c2ccccc2NC(=O)CC)c(=O)[nH]1	-4.7	0.4	50.6*	-2.2	4.5	2.4
COc1cccc(-c2nn(-c3ccccc3)cc2/C=C(/NC(=O)c2ccccc2)C(=O)O)c1	-1.3	-0.4	38.2*	2.0	38.3*	9.2*
Cc1cc(NS(=O)(=O)c2ccc(NC(=O)Nc3cccc(C(F)(F)F)c3)cc2)no1	5.4	21.7*	49.5*	3.2	52.7*	19.9*
COc1ccc(/C=N\NC(=O)c2cc(O)c(O)c(O)c2)cc1COc1ccc(C(=O)OCC(C)C)cc1	-17.0	76.9*	49.8*	60.1*	56.1*	35.2*
Fc1cccc2sc(Nc3nc4c(F)cccc4s3)nc12	3.7	8.8	58.3*	13.1	60.2*	23.6*
O=C(Nc1ccc(S(=O)(=O)Nc2cnc3ccccc3n2)cc1)c1ccc([N+](=O)[O-])cc1Cl	-2.3	-0.7	48.7*	-4.2	32.8	6.0*
SMILES	FAS-TE inh	GRIN3A LBD mod	rCAG RNA binder	NadD block	rCAG binder conf	dCAG dye counter	others
CCCCOCC1CN(CCCC)S(=O)(=O)c2c(cccc2N(C)S(=O)(=O)c2ccc(C)cc2)O1 (configuration not stated)	·	·	4.7	·	·	·
N#CC1=C2SCN(c3ccccc3)CN2C(=O)CC1c1c(Cl)cccc1Cl (configuration not stated)	9.5	-8.0	12.0	16.7	·	·
Cc1ccc2nc(-c3ccc(Cl)cc3)c(Cc3cccc(F)c3)n2c1	·	·	4.9	·	·	·
CCc1c(C)sc(NC(=O)c2cc(-c3ccco3)on2)c1C#N	8.3	-2.2	39.9*	0.0	28.1	6.5*
Cc1ccc2c(c1)C(CS(=O)(=O)NCCc1ccccc1)NC2 (configuration not stated)	·	·	4.5	·	·	·
O=S(=O)(Nc1cccc2ccccc12)c1cccs1	-0.3	0.7	3.5	-2.5	·	·
COc1ccc2c(c1)CCCN2C(=O)C1CCCN(S(=O)(=O)c2cccc3ccccc23)C1 (configuration not stated)	·	·	7.6	·	·	·
Cc1ccc(C)c(N(CC(=O)NC2CCCC2)C(=O)c2cc3cc4cc(C)ccc4nc3s2)c1	40.6	-2.5	3.8	27.5	·	·
COc1ccccc1CNC(=O)N1CCC(c2nc3ccc(Cl)cc3[nH]2)CC1	·	·	3.0	·	·	·
COc1cc(/C=C/c2ccc3cccc([N+](=O)[O-])c3n2)ccc1OCC(=O)O	-0.7	1.6	48.2*	10.8	47.0*	13.4*
CCOC(=O)c1cnc2ccc(OCC)cc2c1NCc1cccnc1	-8.7	-8.3	-5.4	-6.5	·	·
Cc1cc(/C=C2\C(=N)N3N=C(S(C)(=O)=O)SC3=NC2=O)c(C)n1Cc1ccccc1	13.1	-2.9	65.8*	27.7	89.0*	61.6*
Cc1ccc(C(=O)NC2CCCCN(C(C)C)C2=O)cc1 (configuration not stated)	·	·	-2.0	·	·	·
CCCOc1ccc(C(=O)NNC(=S)NC(=O)c2cccs2)cc1	0.4	-8.9	41.1*	13.2	35.4*	10.7*
NS(=O)(=O)c1ccc(NC(=O)N2c3ccccc3Sc3ccccc32)cc1	·	-2.6	6.2	·	·	·
